Compounds without any hit were thinned out: in the full panel of roughly 79,000, 15% have a hit. Unmarked numbers belong to inactive results. Cut-off read from the data, not from the text of the source: active = growth inhibition above about 70%; inactive = the rest.

One assay is described as follows: NCI Yeast Anticancer Drug Screen. Data for the mec2-1 strain (AID 157). The note with it: S. cerevisiae mec2-1 strain, at 50.0 µM, active compounds read high. An outline of the steps:
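Test agents were screened against the mec2-1 yeast strain, with defined DNA repair or cell cycle alteration. Growth was scored as inhibition against vehicle-only controls.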
In the case of `CCCCCCCCCCCCCCCC(=O)OCC(=O)O`, the growth inhibition is -16.4%.
`COc1ccc(NC(=O)NCc2ccc(C)cc2)cc1`: the growth inhibition is 33.8%.
For the molecule `COc1ccc2c(=O)cc[nH]c2c1OC`, the growth inhibition was -16.4%.
Still for that read-out and setting: next, `CCOC(=O)C(CN)c1ccccc1` (stereo not given): -9.5%; `O=C1c2c(F)c(F)c(F)c(F)c2SC2=Nc3cccc4cccc(c34)N12`: -3.8%.
For the molecule `N=c1sc(N2CCOCC2)nn1CC(=O)c1ccccc1`, the growth inhibition was -20.9%.
On the same count and under the same terms, next, `O=Cc1ccc(-c2ccc(S(=O)(=O)O)cc2)o1`: 6.85%; `COc1ccc(/C=N/NC(=O)NCCCN(C)C)cc1`: -29%.
For `NC(CCOCCP(=O)(O)CCC1C=CC=CC1)C(=O)O` (stereo not given), the growth inhibition is -31.7%.
On the same count and under the same terms, next, `COc1cccc(N2C(Cl)C(=O)C2c2c[nH]c3ccccc23)c1` (stereo not given): -37.2%.
As for `O=C(COc1ccc(Cl)cc1Cl)Nc1ccc2ccccc2c1S(=O)(=O)O`, the growth inhibition was 2.2%.
`c1ccc(C2OCC(OC3CCCCO3)CO2)cc1` (stereo not given): the growth inhibition is -26.5%.
On to `N#Cc1cnn2ccn(C3OC(CO)C(O)C3O)c12` (stereo not given), for which the growth inhibition is -14.2%.
Regarding `COC(=O)c1cc(C)c2c3ccccc3n(C)c2c1C(=O)OC`, the growth inhibition was -0.4%.
Take `CN(C)c1ccc(C(=Cc2ccccc2)c2ccc(N(C)C)cc2)cc1`: the growth inhibition is 18.3%.
The same measure, in the same setting: under `CCCCCCCCCCCCCCCCCCOC(=O)C1CCCN1` (stereo not given) stands 22.9%; under `N#C/C(=C\NC(=S)NCc1ccccc1)c1nc2ccccc2s1`, 32.4%; under `O=C(CCCO)c1nc2ccccc2s1`, 12.9%.
In the case of `COc1ccc2c(=O)c(Cc3c[nH]c4ccccc34)coc2c1`, the growth inhibition was 12%.
The same measure, in the same setting: next, `O=[N+]([O-])c1ccc(-c2ccncc2)cc1`: -31.9%.
The same measure, in the same setting: next, `Cc1ccc(C2OC(N)=C(O)C2=O)cc1` (stereo not given): 10.2%.
On the same count and under the same terms, next, `C=CC1C(=O)N(C)[C@H](C(C)(C)C)N1C(=O)c1ccccc1` (stereo not given in full): 11.9%.
In the case of `CN1c2ccccc2N(C)C2C1N(C)c1ccccc1N2C` (stereo not given), the growth inhibition was -28.4%.
`O=C(O)Cc1cc(I)c(Oc2ccc(O)cc2)c(I)c1`: the growth inhibition is -29.4%.
Same read-out and setting: under `COC(=O)C1(CC(=O)/C=C/c2ccccc2)NC(=S)NC(=O)C1C#N` (stereo not given) stands -3.65%; under `Cc1[nH]nc(N)c1C(N)=O`, 2.5%.
Take `O=C1CSC(c2cccc(C(F)(F)F)c2)N1c1nncs1` (stereo not given): the growth inhibition is 2.15%.
Turning to `CC(=O)OCCN(C)C`, the growth inhibition was -1.85%.
On to `Cc1cc(C)c(C(C)(C)O)c(C)c1`, for which the growth inhibition is 0%.
Still for that read-out and setting: next, `N.N.N.N.N.O=C([O-])c1nn[n-]n1.[Cl-].[Co+3]`: -1.1%.
As to `O=[N+]([O-])c1ccc(-c2ccc([N+](=O)[O-])cc2)cc1`, the growth inhibition was -0.95%.
Still for that read-out and setting: under `O=C1CSC=NN1c1ccccc1` stands -6.75%; under `CCC(CC)(CO)CO`, -5.75%.
On the same count and under the same terms, under `c1ccc(C(SN=C2CCCCC2)(c2ccccc2)c2ccccc2)cc1` stands -2.6%.
For the molecule `COC(=O)CC1(C(=O)OC)Nc2ccccc2C(=O)O1` (stereo not given), the growth inhibition was 21.7%.
`CCOC(=O)CN/N=C(\N)CSS(=O)(=O)O`: the growth inhibition was -17.4%.
Still for that read-out and setting: next, `O=C(Nc1ccccc1)C1CC2C=CC1C2` (stereo not given): -4.3%; `COc1ccc(CCNC(=O)CCc2ccccc2CO)cc1OC`: 13.9%.
Regarding `Cc1cn(C2CC(N=[N+]=[N-])C(CO)O2)c(=O)[nH]c1=O` (stereo not given), the growth inhibition was -0.4%.
The same measure, in the same setting: next, `COc1ccccc1NC(=O)NCCN1CCCC1`: 8.1%.

Another assay can be described thus: NCI Yeast Anticancer Drug Screen. Data for the sgs1 mgt1 strain (AID 161).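 Note: 0% = growth of cultures given vehicle only.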 The note with it: S. cerevisiae sgs1 mgt1 strain, at 50.0 µM, active compounds read high. In short, it runs like this: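 Read-out: growth inhibition vs vehicle controls. Cells: mutant yeast strain deficient in DNA damage repair.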
With `CCCCCCCCCCCCCCCC(=O)OCC(=O)O`, the growth inhibition was 23.2%.
On to `COc1ccc(NC(=O)NCc2ccc(C)cc2)cc1`, for which the growth inhibition is 33.8%.
For the molecule `COc1ccc2c(=O)cc[nH]c2c1OC`, the growth inhibition was -8.2%.
Regarding `CCOC(=O)C(CN)c1ccccc1` (stereo not given), the growth inhibition is 8.1%.
Still for that read-out and setting: under `O=C1c2c(F)c(F)c(F)c(F)c2SC2=Nc3cccc4cccc(c34)N12` stands -37.3%; under `N=c1sc(N2CCOCC2)nn1CC(=O)c1ccccc1`, -18.2%; under `O=Cc1ccc(-c2ccc(S(=O)(=O)O)cc2)o1`, -41.3%.
The same measure, in the same setting: under `COc1ccc(/C=N/NC(=O)NCCCN(C)C)cc1` stands -9.9%; under `NC(CCOCCP(=O)(O)CCC1C=CC=CC1)C(=O)O` (stereo not given), -29.1%; under `COc1cccc(N2C(Cl)C(=O)C2c2c[nH]c3ccccc23)c1` (stereo not given), -47.6%.
The same measure, in the same setting: next, `O=C(COc1ccc(Cl)cc1Cl)Nc1ccc2ccccc2c1S(=O)(=O)O`: 12.5%; `c1ccc(C2OCC(OC3CCCCO3)CO2)cc1` (stereo not given): -24.6%.
With `N#Cc1cnn2ccn(C3OC(CO)C(O)C3O)c12` (stereo not given), the growth inhibition is -18.9%.
On the same count and under the same terms, next, `COC(=O)c1cc(C)c2c3ccccc3n(C)c2c1C(=O)OC`: -8.9%.
On the same count and under the same terms, next, `CN(C)c1ccc(C(=Cc2ccccc2)c2ccc(N(C)C)cc2)cc1`: -2.8%.
With `CCCCCCCCCCCCCCCCCCOC(=O)C1CCCN1` (stereo not given), the growth inhibition was 12.8%.
Still for that read-out and setting: under `N#C/C(=C\NC(=S)NCc1ccccc1)c1nc2ccccc2s1` stands 53.5%.
With `O=C(CCCO)c1nc2ccccc2s1`, the growth inhibition is 2.8%.
On to `COc1ccc2c(=O)c(Cc3c[nH]c4ccccc34)coc2c1`, for which the growth inhibition was 29%.
Still for that read-out and setting: under `O=[N+]([O-])c1ccc(-c2ccncc2)cc1` stands -19.4%; under `Cc1ccc(C2OC(N)=C(O)C2=O)cc1` (stereo not given), -4%.
The same measure, in the same setting: under `C=CC1C(=O)N(C)[C@H](C(C)(C)C)N1C(=O)c1ccccc1` (stereo not given in full) stands 9.1%.
The same measure, in the same setting: next, `CN1c2ccccc2N(C)C2C1N(C)c1ccccc1N2C` (stereo not given): -12.4%.
`O=C(O)Cc1cc(I)c(Oc2ccc(O)cc2)c(I)c1`: the growth inhibition is 6.05%.
Same read-out and setting: next, `COC(=O)C1(CC(=O)/C=C/c2ccccc2)NC(=S)NC(=O)C1C#N` (stereo not given): -8.4%; `Cc1[nH]nc(N)c1C(N)=O`: 26.6%; `O=C1CSC(c2cccc(C(F)(F)F)c2)N1c1nncs1` (stereo not given): 19.6%.
On the same count and under the same terms, next, `CC(=O)OCCN(C)C`: -16%.
The same measure, in the same setting: under `Cc1cc(C)c(C(C)(C)O)c(C)c1` stands 3.9%; under `N.N.N.N.N.O=C([O-])c1nn[n-]n1.[Cl-].[Co+3]`, 7.15%.
Consider `O=[N+]([O-])c1ccc(-c2ccc([N+](=O)[O-])cc2)cc1`, for which the growth inhibition is 7.7%.
Still for that read-out and setting: next, `O=C1CSC=NN1c1ccccc1`: -14.9%; `CCC(CC)(CO)CO`: -4.3%; `c1ccc(C(SN=C2CCCCC2)(c2ccccc2)c2ccccc2)cc1`: -25.6%.
In the case of `COC(=O)CC1(C(=O)OC)Nc2ccccc2C(=O)O1` (stereo not given), the growth inhibition was 18.8%.
Same read-out and setting: next, `CCOC(=O)CN/N=C(\N)CSS(=O)(=O)O`: -2.05%.
On the same count and under the same terms, under `O=C(Nc1ccccc1)C1CC2C=CC1C2` (stereo not given) stands 4%; under `COc1ccc(CCNC(=O)CCc2ccccc2CO)cc1OC`, -36.9%; under `Cc1cn(C2CC(N=[N+]=[N-])C(CO)O2)c(=O)[nH]c1=O` (stereo not given), -39.5%.
As to `COc1ccccc1NC(=O)NCCN1CCCC1`, the growth inhibition is 31.1%.

(Values after PubChem BioAssay (NCI).)
